Here are results for 48 molecules from PubChem BioAssay AID686979 (National Center for Advancing Translational Sciences (NCATS), 2013).

Screen size: about 420,000 compounds; about 50,000 (12%) were called active. Entries that show only a call come without a potency. Inconclusive results (about 26%) are left out. The full list was thinned out, with actives kept by preference. Values without a mark were called inactive. The call rests on the fitted dose curve; in most records, active means well fitted inhibition curve with a large enough effect; inconclusive means small, poorly fitted or top-dose-only effect; inactive means flat fitted curve, though single readings scatter.
Potency means the concentration at half of the fitted maximal effect.

A short description of this assay: qHTS for Inhibitors of human tyrosyl-DNA phosphodiesterase 1 (TDP1): qHTS in cells in presence of CPT. Further: nearly all actives have a fitted effect of over 55% in size. The note with it: chicken DT40 Tdp1-/-;hTDP1 cells + 20 nM CPT, ATP luminescence, 48 h; series mostly up to 46.2 µM. An excerpt: Human tyrosyl-DNA phosphodiesterase 1 (TDP1) is a novel repair gene, and we propose to use it as a new target for anticancer drug development. TDP1 is not an essential protein, but under treatment with topoisomerase I poison (camptothecin: CPT), TDP1 works as a critical factor for cell survival. To directly identify novel TDP1 inhibitors active in a cellular environment, we have knocked-out the Tdp1 gene in chicken DT40 cells (Tdp1-/-) and generated a complemented counterpart cells that contains a stable transfection of the human TDP1 gene (Tdp1-/-;hTDP1 cells). For the primary screen, Tdp1-/-;hTDP1 cells will be exposed to small molecules in the presence or absence of CPT, and their growth kinetics will be evaluated after 48 hours by measuring ATP activity. […] The hit compounds will then be evaluated in the presence or absence of CPT using Tdp1-/- cells. […] In tertiary assays, biochemical gel-based assays will be used to assess whether the hit compounds specifically target TDP1. To this end, we have screened this cell line against the MLSMR in two primary screens. In one screen we add CPT and in the other we screen in the absence of CPT; this AID represents the screen where CPT was present. NIH Chemical Genomics Center [NCGC] NIH Molecular Libraries Probe Centers Network [MLPCN] MLPCN Grant: MH095538 Assay Submitter (PI): Yves Pommier, NCI
DT40-hTDP1 cells with 20 nM Camptothecin (add 20 microL of 1 mM CPT stock in 1 L of cell culture medium) were dispensed at 400 cells/5microL/well in tissue culture treated 1536-well white wall/solid bottom assay plates (Greiner Bio-One North America, NC, U.S.A.) using a Multidrop Combi 8 channel dispenser (Thermo Fisher, Waltham, MA, USA). 23 nL compounds and controls were transferred using the pin tool (Kalypsys, San Diego, CA, USA) to the assay plates. The assay plates were then incubated at 37 masculineC for a minimum 48 hr. Three microL of Cell Titer Glo solution was added to the plates and incubated at RT in dark for 30 min. Luminescence was read using ViewLux (Perkin Elmer) with 1 sec exposure slow speed, high gain and 2x binning.
In general terms: In qHTS, concentration-response curves come from the screen itself.
Turning to `CC(=O)C(CC(=O)N1CCCC1)C(=O)Nc1ccc(Cl)cc1` (stereo not drawn), the Potency entry is “inactive”.

As for `CC(C)(C)C(=O)/C(C#N)=C/c1ccc(O)cc1`, the Potency result was “inactive”. Regarding `CCn1c(COc2cccc(OC)c2)nnc1SCC(=O)N1CCOCC1`, the Potency result is “inactive”.

Turning to `COc1ccc(CCNC(=O)c2cc3cccc4c3n2CC(C)S4)c(OC)c1OC` (stereo not drawn), the Potency was 20.6 µM (active).

With `Cc1n[nH]c(=O)c2c1nnn2Cc1ccc(F)cc1`, the Potency entry is “inactive”. On the same count and under the same terms, then `CCN(CC)CCn1c(/N=C/c2cc(Br)ccc2O)nc2ccccc21`, with “inactive”; and `CCc1ccc(C(=O)N2CCN(S(=O)(=O)c3sc(C(=O)O)c(C)c3C(=O)O)CC2)cc1`, with “inactive”; and `COc1ccc(CN2CCOc3c(cc(-c4ncc(C(F)(F)F)cc4Cl)cc3OCC3CCCO3)C2)c(O)c1` (stereo not drawn), with “inactive”. Same read-out and setting: then `C[C@]12CC[C@H](O)CC1=CCC1C2CC[C@@]2(C)C1CC[C@@H]2NC(=O)CCC(=O)O` (stereo partly drawn), with “inactive”; and `O=C1/C(=C\c2cccnc2)CN(Cc2ccccc2)C/C1=C\c1cccnc1`, with 5.17 µM (active); and `CSc1nnc(CNC(=O)c2ccccc2)n1-c1ccc(F)cc1`, with “inactive”. On the same count and under the same terms, then `CCOc1ncccc1C(=O)Nc1ccc2c(c1)OCCO2`, with “inactive”.

With `C/C=C(\C)C(=O)OC1C(OC(=O)C2(C)OC2C)c2cc3ccc(=O)oc3cc2OC1(C)C` (stereo not drawn), the activity change, negative = growth inhibition was 14.7% [at 9.04 µM].

Regarding `Cn1c(=O)c2c(nc(OCc3cccnc3)n2Cc2ccccc2)n(C)c1=O`, the Potency is 11.6 µM (active). Still for that read-out and setting: then `CCCCN(C(=O)C(CCSC)N1C(=O)c2ccccc2C1=O)c1c(N)n(CCC)c(=O)[nH]c1=O` (stereo not drawn), with “inactive”; and `OC(COc1ccc(F)cc1Cl)CN1CCc2ccccc2C1` (stereo not drawn), with 20.6 µM (active). On the same count and under the same terms, then `COc1ccc(C(=O)NCCNc2ccc([N+](=O)[O-])cn2)cc1`, with “inactive”; and `CCCCn1c(SCC(=O)NCC2CCCO2)nc2ccc(N3CCOCC3)cc2c1=O` (stereo not drawn), with “inactive”. Take `O=C(CCc1ccccc1)NNC(=O)COc1ccc(Cl)cc1`: the Potency result is “inactive”. Consider `CCCCCc1c(Cc2ccccc2)ncn1CCc1ccccc1OC`, for which the Potency is 2.59 µM (active). Still for that read-out and setting: then `Cc1ccc(NC(=O)CSc2nc3c([nH]c4ccccc43)c(=O)n2-c2ccccc2)cc1Cl`, with 11.6 µM (active); and `O=C(CN(C(=O)c1nsc(Cl)c1Cl)c1cccc(F)c1)NC1CCCC1`, with “inactive”; and `CCCCn1c(N)c(N(CC(C)C)C(=O)CN(C)S(=O)(=O)c2ccc(F)cc2)c(=O)[nH]c1=O`, with “inactive”.

Consider `CCCCN(C)C(=O)c1ccc2c(c1)N(CC)C(=O)c1ccccc1S2(=O)=O`, for which the Potency entry is “inactive”. Still for that read-out and setting: then `COc1ccccc1CNC(=O)CSc1nc(=O)n(Cc2ccncc2)c2c1CCC2`, with “inactive”; and `O=c1ccc2cc(S(=O)(=O)Nc3ccccc3F)ccc2o1`, with “inactive”; and `N#Cc1cccc(CSc2ncnc(N)n2)c1`, with “inactive”. The same measure, in the same setting: the value for `Cc1ccc(-c2noc(CSc3nnc(-c4ccc(Cl)cc4)n3C)n2)cc1` was 18.4 µM (active); that for `COc1ccccc1NC1=NC2(CCCC2)N=C(N)N1` was “inactive”.

`O=C(c1ccco1)N1CCN(C(=O)C2CC(c3ccc(F)cc3)=NO2)CC1` (stereo not drawn): the Potency entry was “inactive”. Consider `COc1ccc(CC(=O)Nc2nc(-c3ccc(F)c(F)c3)cs2)cc1OC`, for which the Potency was 10.3 µM (active).

Take `Cc1cccc(C(=O)OCC(=O)NCC(C)C)c1O`: the Potency result was “inactive”.

As to `CC1CCN(CCCNC(=O)CN2C(=O)CSc3ccc(S(=O)(=O)N4CCCCC4)cc32)CC1`, the Potency entry is “inactive”. Same read-out and setting: the value for `CCCCc1nc2ccc(F)cc2cc1C` was “inactive”; that for `CCCSc1nsc(N)n1` was “inactive”.

For `O=C(O)CC1S/C(=N\N=C/c2ccccc2O)N(c2ccc(O)cc2)C1=O` (stereo not drawn), the Potency entry is “inactive”. Same read-out and setting: the value for `CSCCC(NC(=O)COc1ccccc1)C(=O)OCCOc1ccc(F)cc1` (stereo not drawn) was “inactive”; that for `c1ccc2cc(CCCc3cc4ccccc4cn3)ncc2c1` was “inactive”. Same read-out and setting: the value for `COc1ccccc1/C=C/C=N/NC(=O)CN1CCN(Cc2ccccc2)CC1` was “inactive”; that for `Cc1ccc(C)c(N2CCN(C(=O)CCCCn3c(=O)[nH]c4ccccc4c3=O)CC2)c1` was 16.4 µM (active); that for `CC1CCCCC1NC(=O)COC(=O)Cc1ccc(Br)cc1` (stereo not drawn) was “inactive”.

As to `O=C(C1CC1)N1N=C(c2ccc(Br)cc2)CC1(O)C(F)(F)F` (stereo not drawn), the Potency result is “inactive”. Same read-out and setting: the value for `CCc1ccc(NC(=O)COC(=O)c2cccs2)cc1` was “inactive”. On the same count and under the same terms, then `Cc1cc(C)c(C#N)c(SCC(=O)NN2CC(=O)N(c3ccccc3F)CC2=O)n1`, with “inactive”; and `Cc1cc(C)cc(NC(=O)COC(=O)c2cc(C)oc2C)c1`, with “inactive”. On to `Cc1ccc2nc(-c3ccc(Br)cc3)cn2c1`, for which the Potency entry is “inactive”. Same read-out and setting: then `CCOC(=O)C1CCC(CN(Cc2ccc(OC)cc2)S(=O)(=O)c2ccc(F)c(C(=O)Nc3cc(C)ccc3C)c2)CC1` (stereo not drawn), with “inactive”; and `CCOc1cc(NC(=S)NCc2ccco2)c(OCC)cc1NC(=O)c1ccco1`, with “inactive”.
